One test concerns the target MACROD1. The experiment in a line: pooled miR-30 sensor sort-seq; sequence = guide strand. The settings on record: shRNA.
Turning to TTCGCCTCCTTCCAGTCGGTGG, the sensor-assay potency score (higher = more potent) is -1.48.

For the sequence TCATTGAGCTGCTTGTCCTTTT, the sensor-assay potency score (higher = more potent) was -0.672.

On to TGCTTGTCCTTTTTATACCTGG, for which the sensor-assay potency score (higher = more potent) is -0.621.

The target in the next test is MAD2L2. Described as above. Conditions: shRNA.
TTTTAGTGGTATCAGCCGGGGG showed a sensor-assay potency score (higher = more potent) of -1.07.

TGGATCTTCTCCATGTTGCGAG registered a sensor-assay potency score (higher = more potent) of -0.717.

Regarding TTTATCCAAAATCACCACCACC, the sensor-assay potency score (higher = more potent) is -1.44.

In turn, TTTAGTGGTATCAGCCGGGGGT showed a sensor-assay potency score (higher = more potent) of -0.467.

In turn, TGAGACAACAGCGAGTCTGAGC yielded a sensor-assay potency score (higher = more potent) of -0.635.

Sequence TTTTTAGTGGTATCAGCCGGGG returned a sensor-assay potency score (higher = more potent) of -0.778.

For TTGTACTTCTTGCGTTTCTGGA, the sensor-assay potency score (higher = more potent) is -0.29.

In the case of TCCACATGAGACAACAGCGAGT, the sensor-assay potency score (higher = more potent) is -1.88.

For TATACTGATTCAGCTCCGGGTG, the sensor-assay potency score (higher = more potent) is -0.735.

As for TTCCACGTAAAGCTGCATCTTT, the sensor-assay potency score (higher = more potent) was -0.0388.

Turning to TTTCTCCACATCATTCTTCTCC, the sensor-assay potency score (higher = more potent) was -0.203.

Sequence TGTACTTCTTGCGTTTCTGGAA returned a sensor-assay potency score (higher = more potent) of -0.3.

A further test concerns the target MAFG. The description is as above. The settings on record: shRNA.
TTTATCGGGGACACACTCTAGC registered a sensor-assay potency score (higher = more potent) of -0.0679.

TTTAGCAATAAATACTGCGCAG displayed a sensor-assay potency score (higher = more potent) of -0.617.

Turning to TTAGCAATAAATACTGCGCAGG, the sensor-assay potency score (higher = more potent) is -0.418.

The sequence TACTATTGTGATGACGCTGGTG showed a sensor-assay potency score (higher = more potent) of 0.19.

For the sequence TATATAAAAACTAAACTCCAAC, the sensor-assay potency score (higher = more potent) is -1.06.

TTATATATCACAAACATACACT had a sensor-assay potency score (higher = more potent) of -0.989.

TATAATTAATTTAATAACTTTG returned a sensor-assay potency score (higher = more potent) of -0.864.

Sequence ATAATGTCTGATAACTCTGTGT showed a sensor-assay potency score (higher = more potent) of -0.547.

Take TTCTATTATACTTTCTTCCCTT: the sensor-assay potency score (higher = more potent) is -0.191.

In turn, TAGATCTTTAATAACCTCCATC came in with a sensor-assay potency score (higher = more potent) of -0.748.

Sequence TCGAGCTCCAGCTTCATGCTGG came in with a sensor-assay potency score (higher = more potent) of -0.0457.

Regarding TTTACTATTGTGATGACGCTGG, the sensor-assay potency score (higher = more potent) was determined as 0.761.

Another test concerns the target MAF. The test is described as above. The settings on record: shRNA.
TCATCCAGTAGTAGTCTTCCAG displayed a sensor-assay potency score (higher = more potent) of -0.918.

The sequence AACTTCTCGTATTTCTCCTTGT came in with a sensor-assay potency score (higher = more potent) of -0.264.

Take TGCTGCACCCTCTTGAAGCGGC: the sensor-assay potency score (higher = more potent) is -0.694.

TTTCAGGGTCCGCCTCTTCTGC showed a sensor-assay potency score (higher = more potent) of -1.55.

Sequence TTGAGGTGGTCGACTTGCTGCA yielded a sensor-assay potency score (higher = more potent) of -0.511.

In turn, TCCCTCTCGCGCACCAGCCTGG displayed a sensor-assay potency score (higher = more potent) of -1.61.

Regarding TTCAGCTCGCGCACAGACATGG, the sensor-assay potency score (higher = more potent) was -0.726.

Sequence TCGACTTGCTGCAGCAGCTGGT registered a sensor-assay potency score (higher = more potent) of -0.659.

The sequence TAGCCGGTCATCCAGTAGTAGT came in with a sensor-assay potency score (higher = more potent) of -1.7.

In the case of TTTTCTCGGAAGCCGCTGCTCA, the sensor-assay potency score (higher = more potent) is -0.816.

Another test concerns the target MAGEA2B. The description is as above. Conditions: shRNA.
On to TCCAGGTCGGGAAACATTCTTG, for which the sensor-assay potency score (higher = more potent) is -1.23.

AAAATGAACCAACTCAACCATC had a sensor-assay potency score (higher = more potent) of -1.2.

Sequence TTAGTGTATGGTGCAGGACTTT yielded a sensor-assay potency score (higher = more potent) of -1.05.
Note: reference of the scale not given here.
